This is part of a sample that, as a whole, favours compounds with a hit. Of some 83,000 tested, about 20% had one in any assay.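 Plates (96-well) were seeded with cells, treated with compound at one concentration, and incubated for 48 hours before percent growth was determined.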 Active and inactive are the calls of the source. The calls were made as follows: active = growth percent below 10; inactive = the rest.

The test system of this experiment is HL-60(TB) leukemia. Nature of the experiment: NCI-60 one-dose screen, 48 h (100 = growth as untreated, 0 = no growth, -100 = all killed). The note with it: 10 µM unless noted.
Consider `COc1cc(NC(C)CCCN)c2ncccc2c1Sc1ccc(Cl)cc1` (stereo unspecified), for which the growth is 81.3% (inactive).
Consider `Cc1onc(-c2ccccc2Cl)c1C(=O)Cl`, for which the growth was 104% (inactive).
The value for `O=C1C(Cl)=C(Nc2ccc3c(c2NC2=C(Cl)C(=O)c4ccccc4C2=O)C(=O)c2ccccc2C3=O)C(=O)c2ccccc21` was -8.26% (active); that for `C=C(COC(C)=O)[C@H]1CC/C(C)=C/CC/C(C)=C/CC[C@@]2(C)O[C@H]2C1` was 103% (inactive).
In the case of `CCNCCNc1cc(-c2ccc(F)cc2)c(C#N)c2nc3ccccc3n12`, the growth was -48.8% (active).
For `O=C(Cc1ccc(/C=C/C(=O)c2ncc[nH]2)cc1)Nc1ccc(S(F)(F)(F)(F)F)cc1`, the growth is 42.1% (inactive).

For the origin of these results see PubChem BioAssay (NCI).
